# The full data set covers some 7,900 targets. This sample favours those with a hit. About 0.6% of all pairs of compound and target were hits. Unmarked numbers belong to inactive results.
# How the values were obtained:
# Test in all cases: log2 fold change, soluble protein after heating vs DMSO (PISA); higher = thermal stabilisation; K562 cells, 10 uM, 30 min; active = over 0.2 and 3.5 SD of the protein, either way, in both replicates (recomputed)
# IRAK-1-4 Inhibitor I = compound: C1COCCN1CCN2C3=CC=CC=C3N=C2NC(=O)C4=CC(=CC=C4)[N+](=O)[O-] [IRAK-1-4 Inhibitor I]
# Method in brief: (§1)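 K562 cells (2×10^6 cells/mL) were treated with 10 μM compound for 30 min, and aliquots were heated for 3 min over 48°C-58°C. Pooled aliquots were extracted in PBS with 0.5% NP-40 at 4°C, and the supernatant after 21,000xg for 90 min was measured by TMTpro 16plex LC-MS/MS with channel sums equalised. Reported thermal stability, relative to control samples and from duplicates, is a log2 fold change.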
# ibrutinib = compound: C=CC(=O)N1CCC[C@@H](n2nc(-c3ccc(Oc4ccccc4)cc3)c3c(N)ncnc32)C1 [ibrutinib]
# Method in brief: as §1
# [1] = compound: CC(=O)c1cnc2ccc(-c3cc(Cl)c(O)c(Cl)c3)nc2c1N[C@H]1CC[C@H](CN(C)C)CC1
# Method in brief: as §1
# ralimetinib = compound: CC(C)(C)Cn1c(N)nc2ccc(-c3[nH]c(C(C)(C)C)nc3-c3ccc(F)cc3)nc21 [ralimetinib]
# Method in brief: as §1
# [2] = compound: CC(C)(O)CC(=O)NCCn1ccc2ncnc(Nc3ccc(Oc4cccc(C(F)(F)F)c4)c(Cl)c3)c21
# Method in brief: as §1
# [3] = compound: CC(C)C1=C2N=C(C=C(N2N=C1)NCC3=CC=CC=C3)NCCCCCCN
# Method in brief: as §1
# [4] = compound: CC(C)C[C@@H](C=O)NC(=O)[C@H](CC(C)C)NC(=O)[C@H](CC(C)C)NC(=O)OCc1ccccc1
# Method in brief: as §1
# pinometostat = compound: CC(C)N(C[C@H]1O[C@@H](n2cnc3c(N)ncnc32)[C@H](O)[C@@H]1O)[C@H]1C[C@@H](CCc2nc3cc(C(C)(C)C)ccc3[nH]2)C1 [pinometostat]
# Method in brief: as §1
# [5] = compound: CC1=C(C2=C(C=C1)C(=O)C3=CC=CC=C3N2CCCN)C
# Method in brief: as §1
# [6] = compound: CC1=C(C=C(C=C1)NC(=O)C2=CC(=CC=C2)C(C)(C)C#N)NC3=CC4=C(C=C3)N=CN(C4=O)C
# Method in brief: as §1
# [7] = compound: CC1=C(C=C(C=C1)NC(=O)C2=CC(=CC=C2)N(C)C)NC(=O)C3=CC=C(C=C3)O
# Method in brief: as §1
# [8] = compound: CC1=CC=C(C=C1)SC2=C3C=C(SC3=CN=C2)C(=O)N
# Method in brief: as §1
# [9] = compound: CC1=NC(=CC=C1)C2=C(N=C(N2)C(C)(C)C)C3=CC4=NC=CN=C4C=C3
# Method in brief: as §1
# Nexturastat A = compound: CCCCN(Cc1ccc(C(=O)NO)cc1)C(=O)Nc1ccccc1 [Nexturastat A]
# Method in brief: as §1
# vemurafenib = compound: CCCS(=O)(=O)Nc1ccc(F)c(C(=O)c2c[nH]c3ncc(-c4ccc(Cl)cc4)cc23)c1F [vemurafenib]
# Method in brief: as §1
# [10] = compound: CCCS(=O)(=O)Nc1ccc(F)c(C(=O)c2c[nH]c3ncc(Cl)cc23)c1F
# Method in brief: as §1
# [11] = compound: CCCc1cc(C)[nH]c(=O)c1CNC(=O)c1cc(-c2ccnc(N3CCN(C)CC3)c2)cc2c1cnn2C(C)C
# Method in brief: as §1
# givinostat = compound: CCN(CC)Cc1ccc2cc(COC(=O)Nc3ccc(C(=O)NO)cc3)ccc2c1 [givinostat]
# Method in brief: as §1
# barasertib = compound: CCN(CCCOc1ccc2c(Nc3cc(CC(=O)Nc4cccc(F)c4)[nH]n3)ncnc2c1)CCOP(=O)(O)O [barasertib]
# Method in brief: as §1
# [12] = compound: CC1=C(C(CC(=O)N1)C2=CC=C(C=C2)C(F)(F)F)C(=O)NC3=C(C=C4C(=C3)C=NN4)F
# Method in brief: as §1
# Sequence of UniProt P55060 (P55060 whole entry, looked up): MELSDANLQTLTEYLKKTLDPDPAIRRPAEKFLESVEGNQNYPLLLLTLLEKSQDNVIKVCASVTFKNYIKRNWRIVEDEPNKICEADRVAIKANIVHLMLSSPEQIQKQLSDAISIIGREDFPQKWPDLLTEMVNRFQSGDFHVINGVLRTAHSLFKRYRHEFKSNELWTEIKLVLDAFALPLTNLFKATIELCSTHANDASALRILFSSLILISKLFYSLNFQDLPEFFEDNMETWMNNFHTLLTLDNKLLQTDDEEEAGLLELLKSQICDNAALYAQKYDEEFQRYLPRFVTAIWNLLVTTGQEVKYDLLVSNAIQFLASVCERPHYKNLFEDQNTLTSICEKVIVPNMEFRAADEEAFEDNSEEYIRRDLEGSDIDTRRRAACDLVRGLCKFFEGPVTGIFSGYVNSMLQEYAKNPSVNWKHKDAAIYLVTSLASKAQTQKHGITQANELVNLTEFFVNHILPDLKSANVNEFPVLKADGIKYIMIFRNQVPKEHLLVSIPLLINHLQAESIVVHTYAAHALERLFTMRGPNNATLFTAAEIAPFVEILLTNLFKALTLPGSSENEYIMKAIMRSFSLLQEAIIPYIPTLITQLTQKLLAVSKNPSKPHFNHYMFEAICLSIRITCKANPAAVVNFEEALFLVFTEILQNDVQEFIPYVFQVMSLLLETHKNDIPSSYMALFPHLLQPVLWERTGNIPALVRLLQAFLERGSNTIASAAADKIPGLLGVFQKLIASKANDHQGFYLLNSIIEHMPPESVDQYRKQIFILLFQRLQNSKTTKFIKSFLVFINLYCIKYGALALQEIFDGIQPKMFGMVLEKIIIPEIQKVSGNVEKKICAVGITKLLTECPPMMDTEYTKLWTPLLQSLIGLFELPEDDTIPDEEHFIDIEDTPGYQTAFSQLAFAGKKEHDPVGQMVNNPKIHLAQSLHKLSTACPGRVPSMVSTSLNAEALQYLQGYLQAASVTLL
# Sequence of UniProt Q96SZ6 (Q96SZ6 whole entry, looked up): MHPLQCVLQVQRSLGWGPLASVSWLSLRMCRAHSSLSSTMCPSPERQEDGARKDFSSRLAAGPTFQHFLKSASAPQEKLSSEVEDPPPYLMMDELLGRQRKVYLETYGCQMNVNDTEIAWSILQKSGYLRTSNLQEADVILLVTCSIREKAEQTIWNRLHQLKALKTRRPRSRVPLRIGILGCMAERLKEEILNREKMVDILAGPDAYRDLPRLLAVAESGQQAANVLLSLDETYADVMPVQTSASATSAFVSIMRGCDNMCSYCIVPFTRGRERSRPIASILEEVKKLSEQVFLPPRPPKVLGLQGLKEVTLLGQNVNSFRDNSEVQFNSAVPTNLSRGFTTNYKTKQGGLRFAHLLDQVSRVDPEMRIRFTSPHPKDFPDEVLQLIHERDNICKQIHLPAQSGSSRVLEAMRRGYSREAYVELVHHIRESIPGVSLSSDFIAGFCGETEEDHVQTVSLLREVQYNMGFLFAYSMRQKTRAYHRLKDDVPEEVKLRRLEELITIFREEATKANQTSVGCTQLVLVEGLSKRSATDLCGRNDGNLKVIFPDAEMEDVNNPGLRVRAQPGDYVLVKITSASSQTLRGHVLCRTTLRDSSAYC
# Sequence of UniProt Q96G28 (Q96G28 whole entry, looked up): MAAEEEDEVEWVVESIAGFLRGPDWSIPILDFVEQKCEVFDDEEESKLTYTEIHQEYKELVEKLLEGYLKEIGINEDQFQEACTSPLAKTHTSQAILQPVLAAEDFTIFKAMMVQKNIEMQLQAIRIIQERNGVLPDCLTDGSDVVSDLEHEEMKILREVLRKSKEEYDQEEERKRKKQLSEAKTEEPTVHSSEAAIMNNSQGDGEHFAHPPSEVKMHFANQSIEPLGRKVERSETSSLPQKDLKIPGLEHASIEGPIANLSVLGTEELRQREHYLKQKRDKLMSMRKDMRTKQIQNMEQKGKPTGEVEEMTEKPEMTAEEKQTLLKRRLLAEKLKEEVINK
# Sequence of UniProt Q8N4S0 (Q8N4S0 whole entry, looked up): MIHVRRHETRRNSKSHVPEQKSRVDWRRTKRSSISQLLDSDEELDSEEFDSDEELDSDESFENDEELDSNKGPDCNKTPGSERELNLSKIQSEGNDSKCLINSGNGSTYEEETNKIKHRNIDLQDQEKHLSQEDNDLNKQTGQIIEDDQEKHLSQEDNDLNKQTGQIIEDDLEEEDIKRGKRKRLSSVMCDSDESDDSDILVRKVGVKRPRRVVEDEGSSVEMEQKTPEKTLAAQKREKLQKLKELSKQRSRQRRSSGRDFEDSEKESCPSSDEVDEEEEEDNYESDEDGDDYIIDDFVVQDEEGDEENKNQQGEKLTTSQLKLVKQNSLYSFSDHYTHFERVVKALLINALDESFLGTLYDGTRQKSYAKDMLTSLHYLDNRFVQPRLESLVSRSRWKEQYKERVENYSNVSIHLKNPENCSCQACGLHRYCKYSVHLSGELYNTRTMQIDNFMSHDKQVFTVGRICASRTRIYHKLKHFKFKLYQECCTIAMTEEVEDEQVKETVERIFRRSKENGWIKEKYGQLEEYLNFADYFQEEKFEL
# Sequence of UniProt Q86X95 (Q86X95 whole entry, looked up): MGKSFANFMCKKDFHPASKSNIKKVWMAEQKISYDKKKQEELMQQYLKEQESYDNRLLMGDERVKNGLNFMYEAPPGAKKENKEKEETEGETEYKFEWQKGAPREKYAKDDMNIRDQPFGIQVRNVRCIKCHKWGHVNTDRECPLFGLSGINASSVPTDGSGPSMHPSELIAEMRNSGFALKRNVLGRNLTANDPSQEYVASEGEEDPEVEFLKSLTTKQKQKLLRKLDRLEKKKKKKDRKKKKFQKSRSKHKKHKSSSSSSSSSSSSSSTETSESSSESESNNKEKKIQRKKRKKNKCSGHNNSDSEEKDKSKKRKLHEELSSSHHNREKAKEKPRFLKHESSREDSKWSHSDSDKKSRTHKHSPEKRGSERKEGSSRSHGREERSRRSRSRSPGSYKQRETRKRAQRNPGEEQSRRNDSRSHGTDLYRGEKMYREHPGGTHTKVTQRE
# Sequence of UniProt Q9UIV1 (Q9UIV1 whole entry, looked up): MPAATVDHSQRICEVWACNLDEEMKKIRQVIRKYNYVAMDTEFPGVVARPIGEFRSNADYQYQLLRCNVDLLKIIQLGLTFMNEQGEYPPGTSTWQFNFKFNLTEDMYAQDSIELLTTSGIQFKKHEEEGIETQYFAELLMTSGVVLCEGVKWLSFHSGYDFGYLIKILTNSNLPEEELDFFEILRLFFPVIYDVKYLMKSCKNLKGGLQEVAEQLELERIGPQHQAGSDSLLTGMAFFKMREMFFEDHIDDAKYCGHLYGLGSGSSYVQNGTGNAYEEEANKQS
# Sequence of UniProt P48729 (P48729 whole entry, looked up): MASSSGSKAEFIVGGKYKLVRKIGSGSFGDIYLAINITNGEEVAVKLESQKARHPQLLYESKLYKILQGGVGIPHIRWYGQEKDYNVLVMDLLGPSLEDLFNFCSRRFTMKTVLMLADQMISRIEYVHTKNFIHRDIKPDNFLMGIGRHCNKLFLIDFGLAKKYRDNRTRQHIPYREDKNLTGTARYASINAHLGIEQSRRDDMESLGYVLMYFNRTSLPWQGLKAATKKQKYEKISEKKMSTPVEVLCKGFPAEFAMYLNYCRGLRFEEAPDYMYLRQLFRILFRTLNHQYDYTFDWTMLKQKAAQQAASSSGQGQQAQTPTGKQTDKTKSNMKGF
# Sequence of UniProt P51946 (P51946 whole entry, looked up): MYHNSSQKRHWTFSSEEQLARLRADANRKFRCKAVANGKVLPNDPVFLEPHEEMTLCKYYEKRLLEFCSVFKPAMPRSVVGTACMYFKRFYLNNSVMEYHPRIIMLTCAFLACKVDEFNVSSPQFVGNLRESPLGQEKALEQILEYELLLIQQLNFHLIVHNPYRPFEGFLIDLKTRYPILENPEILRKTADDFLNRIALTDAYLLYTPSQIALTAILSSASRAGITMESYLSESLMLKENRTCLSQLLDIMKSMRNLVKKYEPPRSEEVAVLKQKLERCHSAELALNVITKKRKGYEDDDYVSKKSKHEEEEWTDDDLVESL
Target,log2 fold change (IRAK-1-4 Inhibitor I),log2 fold change (ibrutinib),log2 fold change [1],log2 fold change (ralimetinib),log2 fold change [2],log2 fold change [3],log2 fold change [4],log2 fold change (pinometostat),log2 fold change [5],log2 fold change [6],log2 fold change [7],log2 fold change [8],log2 fold change [9],log2 fold change (Nexturastat A),log2 fold change (vemurafenib),log2 fold change [10],log2 fold change [11],log2 fold change (givinostat),log2 fold change (barasertib),log2 fold change [12]
CFAP36 isoform 2 (UniProt Q96G28),-0.183,-0.022,0.001,0.053,-0.012,-0.09,0.065,0.024,0.103,0.005,0.024,0.054,0.066,0.023,-0.041,0.012,-0.061,-0.003,0.03,–
CSNK1A1 (UniProt P48729),-0.016,0.015,-0.053,0.026,-0.041,-0.25 (active),0.145,0.112,0.028,-0.021,0.03,-0.006,-0.12,0.028,-0.006,0,0.031,0.037,0,0.038
CHCHD1 (UniProt Q96BP2),-0.071,0.119,-0.009,-0.117,0.026,-0.027,0.037,-0.021,-0.19,-0.02,-0.119,0.279,0.008,0.141,-0.044,0.024,-0.747,0.013,-0.105,0.08
CCDC82 (UniProt Q8N4S0),-0.041,0.022,-0.07,-0.023,0.012,0,0.028,-0.019,-0.65 (active),–,-0.027,-0.007,-0.103,0.043,0.015,0.055,-0.035,-0.074,0.073,0.108
CCNH (UniProt P51946),-0.01,-0.04,-0.24 (active),-0.04,-0.009,0.084,-0.053,0.022,-0.01,-0.023,0.007,-0.015,-0.056,-0.002,0.003,0.018,-0.029,-0.007,0.031,0.045
CNOT7 (UniProt Q9UIV1),-0.039,0.022,-0.013,-0.016,-0.021,-0.002,0.079,0.066,0.033,0.046,-0.043,0.075,0.014,0.048,-0.068,0.053,-0.011,-0.026,0.004,-0.039
CIR1 (UniProt Q86X95),-0.023,0.121,-0.05,0.083,0.128,0.198,0.175,0.169,0.022,-0.04,-0.38,0.047,-0.018,0.199,-0.156,-0.129,0.047,-0.015,-0.105,–
CSE1L (UniProt P55060),0.001,-0.028,0.033,-0.011,-0.144,-0.145,-0.029,-0.027,-0.02,0.021,-0.006,0.068,0.083,-0.068,0.029,0.063,0.009,0.004,0.042,-0.008
CDK5RAP1 (UniProt Q96SZ6),-0.067,0.018,0.111,-0.057,-0.055,-0.066,-0.015,0.025,0.099,0.014,-0.04,0.002,0.05,-0.065,-0.007,-0.035,0.066,-0.166,-0.005,-0.038

# Source: the supplement of paper PMC10849652
